Results reported in PubChem BioAssay (NCATS).
Inconclusive results are not listed. Calls of active or inactive are those of the source. Calls come from the whole dose curve; as a rule, active = well fitted curve in the direction sought with a large enough effect; inconclusive = small, poorly fitted or top-dose-only effect, or another doubt; inactive = no such curve, though single readings can be large; an effect the other way counts as inactive or inconclusive.

Key:
[1] = tested on: C33A; assay: Primary qHTS to identify gynecologic anti-cancer compounds using libraries of approved drugs and bioactive compounds (AID 1345084); details: Gynecologic cancer cell panel viability, ATPlite luminescence, 48 h; series mostly up to 57.5 µM; note: nearly all actives have a fitted effect of over 55% in size; note: potency is the fitted concentration of half-maximal effect
Summary of the method: (§1)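 Cells, 1,000 per well, plated 16 h, then exposed 48 h at 37 C to compounds. Viability by ATPlite luminescence after 15 min at room temperature.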

[2] = tested on: CAOV3; assay: as above; details: Gynecologic cancer cell panel viability, ATPlite luminescence, 48 h; series mostly up to 57.5 µM
Summary of the method: as §1

[3] = tested on: CASKI; assay: as above; details: Gynecologic cancer cell panel viability, ATPlite luminescence, 48 h; series mostly up to 57.5 µM
Summary of the method: as §1

[4] = tested on: Es-2; assay: as above; details: Gynecologic cancer cell panel viability, ATPlite luminescence, 48 h; series mostly up to 57.5 µM
Summary of the method: as §1

[5] = tested on: HeLa; assay: as above; details: Gynecologic cancer cell panel viability, ATPlite luminescence, 48 h; series mostly up to 57.5 µM
Summary of the method: as §1

[6] = tested on: Hek293T; assay: as above; details: Gynecologic cancer cell panel viability, ATPlite luminescence, 48 h, control line for the selectivity index; series mostly up to 57.5 µM
Summary of the method: as §1

[7] = tested on: JEG-3; assay: as above; details: Gynecologic cancer cell panel viability, ATPlite luminescence, 48 h; series mostly up to 57.5 µM
Summary of the method: as §1

[8] = tested on: OV90; assay: as above; details: Gynecologic cancer cell panel viability, ATPlite luminescence, 48 h; series mostly up to 57.5 µM
Summary of the method: as §1

[9] = tested on: PA-1; assay: as above; details: Gynecologic cancer cell panel viability, ATPlite luminescence, 48 h; series mostly up to 57.5 µM
Summary of the method: as §1

[10] = tested on: SKOV3; assay: as above; details: Gynecologic cancer cell panel viability, ATPlite luminescence, 48 h; series mostly up to 57.5 µM
Summary of the method: as §1

[11] = tested on: Tov-21-G; assay: as above; details: Gynecologic cancer cell panel viability, ATPlite luminescence, 48 h; series mostly up to 57.5 µM
Summary of the method: as §1

[12] = tested on: Tov112D; assay: as above; details: Gynecologic cancer cell panel viability, ATPlite luminescence, 48 h; series mostly up to 57.5 µM
Summary of the method: as §1

[13] = Drug repurposing screens with cells derived from glioblastoma tumor samples (AID 1345199); details: GBM patient neurospheres viability, ATP luminescence, 48 h; note: nearly all actives have a fitted effect of over 40% in size
Summary of the method: (§2)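 Four patient lines of CD133+ GBM neurospheres were screened at several concentrations; hits were retested in those lines plus three slower-growing GBM lines, using 48-hour treatment and ATP-based viability.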

[14] = tested on: astro; assay: as above; details: viability, ATP luminescence, 48 h; series mostly up to 45.9 µM
Summary of the method: as §2

[15] = at 45.9 µM (top of the series), tumour line B
[16] = at 45.9 µM (top of the series), tumour line D
[17] = at 46 µM (top of the series), tumour line A
[18] = at 46.1 µM (top of the series), tumour line C
% is set by controls: 0 for no effect and ±100 for the full control effect.

OCC(O)CS (configuration not stated)
inactive: outcome [1] | outcome [2] | outcome [3] | outcome [4] | outcome [5] | outcome [6] | outcome [7] | Potency [8] | outcome [9] | outcome [10] | outcome [11] | outcome [12] | activity, negative = cell killing [13, 15] -7.05% | activity, negative = cell killing [13, 16] -1.81% | activity, negative = cell killing [13, 17] -9.33% | activity, negative = cell killing [13, 18] -1.31%

C/C(=C(\CCO)SS/C(CCO)=C(\C)N(C=O)Cc1cnc(C)nc1N)N(C=O)Cc1cnc(C)nc1N
inactive: outcome [1] | outcome [2] | outcome [3] | outcome [4] | outcome [5] | outcome [6] | outcome [7] | Potency [8] | outcome [9] | outcome [10] | outcome [11] | outcome [12] | activity, negative = cell killing [13, 15] 0.803% | activity, negative = cell killing [13, 16] 1.23% | activity, negative = cell killing [13, 17] -2.85% | activity, negative = cell killing [13, 18] 0.411%

NC(=O)NS(=O)(=O)c1ccc(N)cc1
inactive: outcome [1] | outcome [2] | outcome [3] | outcome [4] | outcome [5] | outcome [6] | outcome [7] | Potency [8] | outcome [9] | outcome [10] | outcome [11] | outcome [12] | activity, negative = cell killing [13, 15] -9.53% | activity, negative = cell killing [13, 16] 9.92% | activity, negative = cell killing [13, 17] -3.84% | activity, negative = cell killing [13, 18] 3.57%

O=C(O)Cc1ccc(CCNS(=O)(=O)c2ccc(Cl)cc2)cc1
inactive: outcome [1] | outcome [2] | outcome [3] | outcome [4] | outcome [5] | outcome [6] | outcome [7] | Potency [8] | outcome [9] | outcome [10] | outcome [11] | outcome [12] | activity, negative = cell killing [13, 15] -9.63% | activity, negative = cell killing [13, 16] -6.01%

C[C@]1(Cn2ccnn2)[C@H](C(=O)O)N2C(=O)C[C@H]2S1(=O)=O
inactive: outcome [1] | outcome [2] | outcome [3] | outcome [4] | outcome [5] | outcome [6] | outcome [7] | Potency [8] | outcome [9] | outcome [10] | outcome [11] | outcome [12] | activity, negative = cell killing [13, 15] -6.98% | activity, negative = cell killing [13, 16] -15.1% | activity, negative = cell killing [13, 17] -24.4% | activity, negative = cell killing [13, 18] -1.25%

O=C1CC[C@@H](C(=O)O)N1
inactive: outcome [1] | outcome [2] | outcome [3] | outcome [4] | outcome [5] | outcome [6] | outcome [7] | Potency [8] | outcome [9] | outcome [10] | outcome [11] | outcome [12] | activity, negative = cell killing [13, 15] -10.6% | activity, negative = cell killing [13, 16] -16.2% | activity, negative = cell killing [13, 18] 1.94%

CCCCCC(C)N (configuration not stated)
inactive: outcome [1] | outcome [2] | outcome [3] | outcome [4] | outcome [5] | outcome [6] | outcome [7] | Potency [8] | outcome [9] | outcome [10] | outcome [11] | outcome [12] | activity, negative = cell killing [13, 15] -17% | activity, negative = cell killing [13, 16] -7.45% | activity, negative = cell killing [13, 17] -32% | activity, negative = cell killing [13, 18] -13.3%

O=C1c2ccccc2C(=O)C1c1ccc(Br)cc1
inactive: outcome [1] | outcome [2] | outcome [3] | outcome [4] | outcome [5] | outcome [6] | outcome [7] | Potency [8] | outcome [9] | outcome [10] | outcome [11] | outcome [12] | activity, negative = cell killing [13, 15] -20.2% | activity, negative = cell killing [13, 16] -25.8% | activity, negative = cell killing [13, 18] -18.3%

CCCCCCCC(=O)OCC(O)CO (configuration not stated)
active: Potency [8] 3.55 µM
inactive: outcome [1] | outcome [2] | outcome [3] | outcome [4] | outcome [5] | outcome [6] | outcome [7] | outcome [9] | outcome [10] | outcome [11] | outcome [12] | activity, negative = cell killing [13, 15] -0.0604% | activity, negative = cell killing [13, 16] -12.6% | activity, negative = cell killing [13, 17] -23.4% | activity, negative = cell killing [13, 18] -3.44%

CCOC(N)=O
inactive: outcome [1] | outcome [2] | outcome [3] | outcome [4] | outcome [5] | outcome [6] | outcome [7] | Potency [8] | outcome [9] | outcome [10] | outcome [11] | outcome [12] | activity, negative = cell killing [13, 15] -14.9% | activity, negative = cell killing [13, 16] 19.2% | activity, negative = cell killing [13, 17] -11.2% | activity, negative = cell killing [13, 18] -16.1%

Cc1[nH]c(C)c(Cl)c(=O)c1Cl
inactive: outcome [1] | outcome [2] | outcome [3] | outcome [4] | outcome [5] | outcome [6] | outcome [7] | Potency [8] | outcome [9] | outcome [10] | outcome [11] | outcome [12] | activity, negative = cell killing [13, 15] -9.77% | activity, negative = cell killing [13, 16] -2.96% | activity, negative = cell killing [13, 17] -17.9% | activity, negative = cell killing [13, 18] -6.6% | outcome [14]

CC(=O)N(CC(O)CO)c1c(I)c(C(=O)NCC(O)CO)c(I)c(C(=O)NCC(O)CO)c1I (configuration not stated)
inactive: outcome [1] | outcome [2] | outcome [3] | outcome [4] | outcome [5] | outcome [6] | outcome [7] | Potency [8] | outcome [9] | outcome [10] | outcome [11] | outcome [12] | activity, negative = cell killing [13, 15] -2.73% | activity, negative = cell killing [13, 16] -8.17% | activity, negative = cell killing [13, 17] -31.6% | activity, negative = cell killing [13, 18] -23.8% | outcome [14]

CCCCC1(COC(=O)CCC(=O)O)C(=O)N(c2ccccc2)N(c2ccccc2)C1=O
inactive: outcome [1] | outcome [2] | outcome [3] | outcome [4] | outcome [5] | outcome [6] | outcome [7] | Potency [8] | outcome [9] | outcome [10] | outcome [11] | outcome [12] | activity, negative = cell killing ([13]; at 20 µM (top of the series), tumour line C) -5.58% | activity, negative = cell killing ([13]; at 21.2 µM (top of the series), tumour line B) -15.2% | activity, negative = cell killing ([13]; at 21.2 µM (top of the series), tumour line D) -10.8% | activity, negative = cell killing ([13]; at 21.3 µM (top of the series), tumour line A) -29.7% | outcome [14]
